Results: PubChem BioAssay AID1347414 (National Center for Advancing Translational Sciences (NCATS), 2020)
Results filed as inconclusive are left out. A number with no mark means an inactive call. Calls of active or inactive are those of the source. The call rests on the fitted dose curve; in most records, active means well fitted inhibition curve with a large enough effect; inconclusive means small, poorly fitted or top-dose-only effect; inactive means no such curve, though single readings can be large or run the other way.

Assay: qHTS to identify inhibitors of the type 1 interferon - major histocompatibility complex class I in skeletal muscle: Secondary screen by immunofluorescence; further: nearly all actives have a fitted effect of over 70% in size;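 on activity change, negative = inhibition: digitonin at 100 µM served as the cytotoxic control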
Settings: C25cl48 myoblasts, IFN-b induced HLA-ABC immunofluorescence, 24 h, Viability; series mostly up to 49.8 µM; activity change, negative = inhibition: at the top concentration
Summary of the method: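 Immortalized human myoblasts C25cl48 were stimulated with 4.0 ng/ml IFN-beta and exposed to an 11-point 1:3 compound titration, top 50 uM, for 24 h at 37 C. They were then fixed and immunostained for HLA-ABC, and quantified by laser scanning cytometry.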
On the % scale 0 is the no-effect control and ±100 the full control effect; potency means the concentration at half of the fitted maximal effect.

SMILES | activity change, negative = inhibition [%] | Potency
O=C(/C=C/c1ccc(CN(CCO)CCc2c[nH]c3ccccc23)cc1)NO | -3.46 | –
CC(C)(C)CC(=O)OCC(=O)[C@@]1(O)CC[C@H]2[C@@H]3CCC4=CC(=O)C=C[C@]4(C)[C@H]3[C@@H](O)C[C@@]21C | -16.5 | –
COc1cc2c(cc1-c1c(C)noc1C)ncc1[nH]c(=O)n([C@H](C)c3ccccn3)c12 | 10.5 | –
Cc1cc(Nc2cc(CN3CCOCC3)c3nc(C)c(Cc4ccc(Cl)cc4F)n3n2)n[nH]1 | – | 20.5 µM (active)
COc1cccc2c1C(=O)c1c(O)c3c(c(O)c1C2=O)C[C@@](O)(C(=O)CO)C[C@@H]3O[C@H]1C[C@H](N)[C@H](O)[C@H](C)O1 | 2.3 | –
CCN(CC)CCOc1ccc(Nc2ncc3cc(-c4c(Cl)cccc4Cl)c(=O)n(C)c3n2)cc1 | – | 9.13 µM (active)
CC[C@@]1(O)C(=O)OCc2c1cc1n(c2=O)Cc2c-1nc1ccccc1c2/C=N/OC(C)(C)C | -26 | –
C=CC(=O)N1CCc2ccc(-n3c(=O)ccc4cnc5ccc(-c6cnn(C)c6)cc5c43)cc21 | – | 16.2 µM (active)
CC(C)C[C@H](NC(=O)CNC(=O)c1cc(Cl)ccc1Cl)B1OC(=O)CC(CC(=O)O)(C(=O)O)O1 (stereo partly specified) | -1.81 | –
C[C@]12CCC(=O)C=C1CC[C@H]1[C@@H]3CC[C@](O)(C(=O)CO)[C@@]3(C)C[C@H](O)[C@@]12F | 7.29 | –
CC[C@@]1(O)C(=O)OCc2c1cc1n(c2=O)Cc2cc3c(CN(C)C)c(O)ccc3nc2-1 | -1.12 | –
CC(C)[C@H](C(=O)Nc1ccc(C(=O)NO)cc1)c1ccccc1 | -1.44 | –
CC(=O)Nc1ccc([C@H](C)C(=O)Nc2ncc(C(C)C)s2)cc1 | 7.22 | –
CN(c1ncccc1CNc1nc(Nc2ccc3c(c2)CC(=O)N3)ncc1C(F)(F)F)S(C)(=O)=O | -17.6 | –
CC(C)c1nn(-c2c(Cl)cccc2Cl)c2nc(Cc3ccc(OCCO)cc3)[nH]c(=O)c12 | -3.83 | –
COc1cc(F)ccc1-c1ncnc(Nc2cccc(CS(C)(=N)=O)c2)n1 (stereo unspecified) | 4.68 | –
CN1CCN(c2cccc(Nc3nc4c(-c5ccc(S(C)(=O)=O)cc5)cccn4n3)c2)CC1 | -24.5 | –
N#CC[C@H](C1CCCC1)n1cc(-c2ncnc3[nH]ccc23)cn1 | -5.42 | –

SMILES | activity change, negative = inhibition [%] | Potency
CNC(=O)c1ccc(Nc2ncc(C(F)(F)F)c(NCc3nccnc3N(C)S(C)(=O)=O)n2)cc1 | -9.86 | –
CO[C@@H]1[C@@H](O)[C@H](O)[C@@H](n2c3c(Cl)cccc3c3c4c(c5c6cccc(Cl)c6[nH]c5c32)C(=O)NC4=O)O[C@H]1CO | 6.14 | –
CN1CC[C@H](c2c(O)cc(O)c3c(=O)cc(-c4ccccc4Cl)oc23)[C@H](O)C1 | -1.82 | –
C[C@H](NC(=O)/C(C#N)=C/c1cccc(Br)n1)c1ccccc1 | – | 12.9 µM (active)
CCc1cc(C(N)=O)ccc1-n1nc(C(C)C)c2c(-n3cnc(-c4cnn(C)c4)c3)ccnc21 | 0.722 | –
CCS(=O)(=O)Nc1ccc(Oc2ccc(F)cc2F)c(-c2cn(C)c(=O)c3[nH]ccc23)c1 | 8.42 | –
C=C1C(=O)O[C@@H]2[C@H]3O[C@]3(C)CCC=C(C)CC[C@@H]12 | – | 8.14 µM (active)
O=C(Nc1nc2cccc(-c3ccc(CN4CCS(=O)(=O)CC4)cc3)n2n1)C1CC1 | -6.56 | –
CCc1c2c(nc3ccc(O)cc13)-c1cc3c(c(=O)n1C2)COC(=O)[C@]3(O)CC | 14.7 | –
COc1cccc2nc(-c3cccs3)nc(NN3C(=O)C=C(C)C3=O)c12 | – | 16.2 µM (active)
OC1CCC(Oc2cccc3cnc(Nc4ccc5nc[nH]c5c4)nc23)CC1 (stereo unspecified) | 6.19 | –
COC(=O)Nc1nc2ccc(C(=O)c3ccc(F)cc3)cc2[nH]1 | -16.8 | –
COC(=O)N[C@@H](C)CNc1nccc(-c2cn(C(C)C)nc2-c2cc(Cl)cc(NS(C)(=O)=O)c2F)n1 | 3.67 | –
CCCCC(=O)O[C@]1(C(=O)CO)[C@@H](C)C[C@H]2[C@@H]3CCC4=CC(=O)C=C[C@]4(C)[C@@]3(F)[C@@H](O)C[C@@]21C | -2.37 | –
CC(=O)NCC(=O)N1[C@@H]2CC[C@H]1c1ccc(Nc3ncc(C(F)(F)F)c(NC4CCC4)n3)cc12 | -12.4 | –
Cc1nc(Nc2n[nH]c3c2CN(C(=O)N[C@H](CN(C)C)c2ccccc2)C3(C)C)c2sccc2n1 | -3.25 | –
CCOC(=O)N1CCN(/[N+]([O-])=N/Oc2ccc([N+](=O)[O-])cc2[N+](=O)[O-])CC1 | – | 14.5 µM (active)
O=C(/C=C\n1cnc(-c2cc(C(F)(F)F)cc(C(F)(F)F)c2)n1)NNc1cnccn1 | -8.84 | –
